Here are results for 38 compounds from PubChem BioAssay (EPA / NIEHS).

Molecules are shown by their SMILES. A structure can be active in one record and inactive in another. Calls of active or inactive are those of the source. How the source made its calls: active means hit-call score of the fitted dose curve at least 0.9, where 1 is the maximum; inactive means score below 0.9.

This test can be described thus: ATG_NFI_CIS: Attagene CIS-FACTORIAL HepG2 Assay for human Nuclear Factor I (NFI) (AID 2282989). Particulars: HepG2 cis-regulatory reporter, NFI response element transcription; actives raise or lower the signal. The protocol:
ATG_CIS is a cell-based, multiplexed-readout assay that uses HepG2, a human liver cell line, with measurements taken at 24 hours after chemical dosing in a 24-well plate.ATG_NFI_CIS is one of 52 assay component(s) measured or calculated from the ATG_CIS assay. It is designed to make measurements of mRNA induction, a form of inducible reporter, as detected with fluorescence intensity signals by Reverse transcription polymerase chain reaction (RT-PCR) and Capillary electrophoresis technology.Data from the assay component ATG_NFI_CIS was analyzed into 1 assay endpoint. This assay endpoint, ATG_NFI_CIS, was analyzed with bidirectional fitting relative to DMSO as the negative control and baseline of activity. Using a type of inducible reporter, measures of mRNA for gain or loss-of-signal activity can be used to understand the reporter gene at the transcription factor-level as they relate to the gene NFIA. Furthermore, this assay endpoint can be referred to as a primary readout, because this assay has produced multiple assay endpoints where this one serves a reporter gene function. To generalize the intended target to other relatable targets, this assay endpoint is annotated to the dna binding intended target family, where the subfamily is nuclear factor I.
Human liver HepG2 cells are transiently transfected with multiple reporter transcription units (MRTUs) in 6-well plates using FuGene 6 reagent (Roche; 3 ml FuGene/1 mg DNA). The MRTU constructs are regulated by a cis-regulating element (promoter). […] A major difference between the CIS and TRANS system is that in CIS activities of endogenous TFs are measured, whereas the TRANS assay evaluates changes in activities of exogenous, chimeric NR-Gal4 proteins. […] At the end of 24 hour incubation, total RNA was isolated using TriZol reagent (Invitrogen). The isolated RNA is then reverse-transcribed using oligo(dT) primer and Mo-MLV reverse transcriptase (Invitrogen) with DNAse I (Ambion) treatment for 30 min. The one-tenth of the produced cDNA was amplified by PCR using Taq DNA polymerase (Invitrogen) and two reporter sequence-specific primers. The PCR products were fluorescently labeled by primer extension with 6-arboxyfluorescein (6-FAM) 5'-labeled reporter sequence-specific primer (2 min at 95 C, 20 s at 68 C and 10 min at 72 C) and these products were digested with 5U of HpaI (New England Biolabs) for 2h at 37 C. The fragments were purified using Qiaquick PCR columns (Qiagen), analyzed on an ABI 3130xL genetic analyzer (Applied Biosystems) with peak positions identified by using a set of X-rhodamine (ROX)-labeled MapMarker1000 molecular weight standards (BioVentures). The raw capillary electrophoresis data was processed using Attagraph software (Attagene).
As to `COC(=O)C(C)Oc1ccc(Oc2ccc(Cl)cc2Cl)cc1` (stereo not given), the compound was called inactive. Turning to `COc1cnc(OC)n2nc(NS(=O)(=O)c3c(OCC(F)F)cccc3C(F)(F)F)nc12`, the outcome was inactive. For the compound `CC1COC(Cn2cncn2)(c2ccc(Oc3ccc(Cl)cc3)cc2Cl)O1` (stereo not given), the result was inactive. In the case of `CC1=C(C(=O)Nc2ccccc2)SCCO1`, the call was inactive. On to `CCCCOC(=O)c1ccccc1C(=O)OCCCC`, for which the compound was called inactive. The same measure, in the same setting: the same measure for `COc1nc(C)nc(NC(=O)NS(=O)(=O)c2ccccc2CCC(F)(F)F)n1`: “inactive”; for `C=CC1(C)OC(=O)N(c2cc(Cl)cc(Cl)c2)C1=O` (stereo not given): “inactive”; for `OC(c1ccc(Cl)cc1)(c1cncnc1)c1ccccc1Cl` (stereo not given): “inactive”. The same measure, in the same setting: the same measure for `CCCCNC(=O)n1c(NC(=O)OC)nc2ccccc21`: “inactive”; for `COc1nc(NC(C)C)nc(NC(C)C)n1`: “inactive”. The same measure, in the same setting: then `CCOP(=S)(OCC)SCn1c(=O)oc2cc(Cl)ccc21`, with “inactive”. As for `O=C(Nc1ccccc1)Nc1ccnc(Cl)c1`, the result was inactive.

With `COP(N)(=O)SC` (stereo not given), the call was inactive. On the same count and under the same terms, the same measure for `COC(=O)c1ccccc1C(=O)OC`: “inactive”. Consider `CCCC1COC(Cn2cncn2)(c2ccc(Cl)cc2Cl)O1` (stereo not given), for which the result was inactive. Still for that read-out and setting: the same measure for `CNC(=O)ON=CC(C)(C)SC`: “inactive”; for `COc1nc(C)nc(NC(=O)NS(=O)(=O)c2ccccc2Cl)n1`: “inactive”. Still for that read-out and setting: then `O=C(O)COc1nc(Cl)c(Cl)cc1Cl`, with “inactive”; and `Cc1c(F)c(F)c(COC(=O)C2C(/C=C(\Cl)C(F)(F)F)C2(C)C)c(F)c1F` (stereo not given), with “inactive”; and `COP(=S)(OC)Oc1nc(Cl)c(Cl)cc1Cl`, with “inactive”. Same read-out and setting: the same measure for `CON(C)C(=O)Nc1ccc(Cl)c(Cl)c1`: “inactive”; for `CS/C(C)=N/OC(=O)N(C)SN(C)C(=O)O/N=C(\C)SC`: “inactive”. On to `CCNc1nc(Cl)nc(NCC)n1`, for which the compound was called inactive.

For the compound `CC(C)C1(C)N=C(c2nc3ccccc3cc2C(=O)O)NC1=O` (stereo not given), the result was inactive.

With `C=CCC1=C(C)C(OC(=O)C2C(C=C(C)C)C2(C)C)CC1=O` (stereo not given), the compound was called inactive and the AC50 is 61.6 µM (active) [middle of 5 runs]. `Cc1ccc(-c2c(Cl)nc(C#N)n2S(=O)(=O)N(C)C)cc1`: the compound was classed as inactive. Same read-out and setting: the same measure for `CCOC(=O)CC(SP(=S)(OC)OC)C(=O)OCC` (stereo not given): “inactive”; for `Cc1cc(Cl)ccc1OCC(=O)O`: “inactive”. On the same count and under the same terms, the same measure for `CC(C)Oc1cc(-n2nc(C(C)(C)C)oc2=O)c(Cl)cc1Cl`: “inactive”; for `COc1ccc(C(c2ccc(OC)cc2)C(Cl)(Cl)Cl)cc1`: “inactive”.

Take `CCCCNC(=O)OCC#CI`: the outcome was inactive and the AC50 is 49 µM (active). Consider `CCON=C(CC)C1=C(O)CC(c2c(C)cc(C)cc2C)CC1=O` (stereo not given), for which the outcome was inactive. Still for that read-out and setting: then `COC(=O)C=C(C)OP(=O)(OC)OC`, with “inactive”; and `CCCCC(CC)COC(=O)c1ccccc1C(=O)OCC(CC)CCCC` (stereo not given), with “inactive”; and `CN(C)C(=S)SSC(=S)N(C)C`, with “inactive”.

For the compound `N#CC(CCc1ccc(Cl)cc1)(Cn1cncn1)c1ccccc1` (stereo not given), the outcome was inactive.

Turning to `COC(=O)N(OC)c1ccccc1COc1ccn(-c2ccc(Cl)cc2)n1`, the outcome was inactive.

On to `CCNc1nc(Cl)nc(NC(C)C)n1`, for which the outcome was inactive.

In general, AC50 refers to the midpoint of the concentration-response curve, whichever way the signal moves.
